Sampled rows, rich in hits. Any-hit rate of the full collection: about 2.6%.
Cruzain Triton: cruzain (T. cruzi) inhibition with detergent; P25779; purified cruzain, Z-FR-AMC fluorescence, 0.01% Triton; Potency, µM, actives largely listed as inhibitors; 0.43% of 200,000 active; AID 1478; also: nearly all actives have a fitted effect of over 40% in size
Target sequence (P25779 123-467 limits assumed): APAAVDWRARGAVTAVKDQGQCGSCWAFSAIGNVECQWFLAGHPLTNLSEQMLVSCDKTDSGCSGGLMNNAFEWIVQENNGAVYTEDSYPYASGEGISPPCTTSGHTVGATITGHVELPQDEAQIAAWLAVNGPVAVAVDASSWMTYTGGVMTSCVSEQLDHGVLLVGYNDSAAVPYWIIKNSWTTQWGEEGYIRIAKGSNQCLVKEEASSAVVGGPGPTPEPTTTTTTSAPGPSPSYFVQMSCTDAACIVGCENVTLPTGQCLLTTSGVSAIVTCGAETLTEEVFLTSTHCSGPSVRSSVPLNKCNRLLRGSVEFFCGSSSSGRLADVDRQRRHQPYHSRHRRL
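Detergent-containing arm of a paired screen for aggregation-based inhibition: 0.01% Triton X-100 present. Cruzain at 1.5 nM cleaved 2 uM Z-FR-AMC at pH 5.5 with 5 mM DTT; AMC fluorescence gain over 60 s measured activity.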
Cruzain inh noDet: inhibitors of Trypanosoma cruzi cruzain without detergent; P25779; Potency, µM, hits mostly inhibitors; 2.3% of 200,000 active; purified cruzain, Z-FR-AMC fluorescence, no detergent; also: nearly all actives have a fitted effect of over 40% in size
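Purified cruzain at 1.5 nM, pre-incubated 15 min with compound at room temperature in 100 mM sodium acetate pH 5.5, 5 mM DTT, 0.00005% Triton X-100. Reaction started with 2 uM Z-FR-AMC; AMC fluorescence increase over 60 s gives rate.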
A number is an active result; ! = repeats disagree. Calls follow the shape of the dose curve; as a rule, active = well fitted curve in the direction sought with a large enough effect; inconclusive = small, poorly fitted or top-dose-only effect, or another doubt; inactive = no such curve, though single readings can be large; an effect the other way counts as inactive or inconclusive.

N#Cc1c(NC(=O)COC(=O)c2ccc(F)cc2)sc2c1CCC2 was read as Cruzain Triton inactive and Cruzain inh noDet inconclusive.
`O=C(c1ccccc1)[C@H]1[C@H](c2ccccc2)[C@@]2(N=C(c3ccccc3)OC2=O)C2c3ccccc3C=NN21` (stereo partly drawn) gave Cruzain Triton inactive and Cruzain inh noDet 10µM.
Screening Cc1cccc(N2C(=O)CS(=O)(=O)C23C(=O)N(Cc2c(F)cccc2Cl)c2ccccc23)c1 (stereo not drawn) returned Cruzain Triton inactive and Cruzain inh noDet 3.2µM.
Cc1cc(N/C=C/C(=O)c2ccc(Br)cc2)no1 was read as Cruzain Triton inactive and Cruzain inh noDet inconclusive.
Screening O=C(CSc1ncnc2scc(-c3ccccc3)c12)N1CCN(c2ccccc2F)CC1 returned Cruzain Triton inactive and Cruzain inh noDet 31.6µM.
Screening Cc1nccc2c1[nH]c1ccccc12 returned Cruzain Triton inconclusive and Cruzain inh noDet 39.8µM!.
Screening COC(=O)C=P(c1ccccc1)(c1ccccc1)c1ccccc1 returned Cruzain Triton inactive and Cruzain inh noDet inactive.
Cn1c(=O)c2c(nc(SCC(=O)Nc3ccc(F)cc3)n2Cc2ccccc2F)n(C)c1=O was read as Cruzain Triton inactive and Cruzain inh noDet inactive.
Screening CCc1c(C)sc(NC(=O)c2cc(-c3ccc(OC)c(OC)c3)on2)c1C#N returned Cruzain Triton inactive and Cruzain inh noDet inactive.
`COc1ccc(C(=O)Nc2ccc(OC)c(OC)c2)cc1` gave Cruzain Triton inactive and Cruzain inh noDet inactive.
Screening CCn1nnc(NC(=O)c2ccc(-c3ccc(Cl)cc3)o2)n1 returned Cruzain Triton inactive and Cruzain inh noDet inactive.
Screening CC(C)C(NC(=O)c1ccccc1Cl)C(=O)OCc1nc2scc(-c3ccccc3Cl)c2c(=O)[nH]1 (stereo not drawn) returned Cruzain Triton inactive and Cruzain inh noDet 25.1µM.
`CSc1ccc(CNC(=O)c2cc3c(=O)n(Cc4ccco4)ccc3nc2C)cc1` gave Cruzain Triton inactive and Cruzain inh noDet inconclusive.
For CCc1nnc(NC(=O)c2ccc(-c3cccc(C(F)(F)F)c3)o2)s1 the results were Cruzain Triton inactive and Cruzain inh noDet 13µM.
`C=Cc1ccc(COc2ccc3oc(-c4ccccc4)c(C(=O)OCC)c3c2)cc1` gave Cruzain Triton inactive and Cruzain inh noDet 32µM.
Screening COc1ccc(OC)c(NC(=O)c2ccc(CN(c3cc(Cl)ccc3C)S(=O)(=O)c3ccccc3)cc2)c1 returned Cruzain Triton inactive and Cruzain inh noDet 10µM.
`COc1ccccc1/C=C/c1nc(C#N)c(NC2CCCCC2)o1` gave Cruzain Triton inactive and Cruzain inh noDet inactive.
Screening Cc1ccc(N(CC(=O)N/N=C/c2ccc(OC3CSC3)cc2)S(=O)(=O)c2ccccc2)cc1 returned Cruzain Triton inactive and Cruzain inh noDet inconclusive.
Screening CC(=O)OC1CC(OC(C)=O)[C@]2(C)C(CC(OC(C)=O)[C@@]3(C)C4=CC(=O)OC(c5ccoc5)[C@]4(C)CCC32)C1(C)C (stereo partly drawn) returned Cruzain Triton inactive and Cruzain inh noDet inconclusive.
Screening CCc1nc2sc3c(N4CCCCC4)ncnc3c2c2c1CCCC2 returned Cruzain Triton inactive and Cruzain inh noDet inactive.
For Cc1oc2ncnc(N3CCOCC3)c2c1C(=O)NCc1ccccc1 the results were Cruzain Triton inactive and Cruzain inh noDet inactive.
Screening Cc1cc(OC(C)C(=O)Nc2c(C(=O)c3ccc(F)cc3)oc3ccccc23)ccc1Cl (stereo not drawn) returned Cruzain Triton inactive and Cruzain inh noDet inactive.
For O=C(NCCC1=CCCCC1)c1ccc2c(c1)N(Cc1cccc(Cl)c1)C(=O)c1ccccc1S2(=O)=O the results were Cruzain Triton inactive and Cruzain inh noDet inconclusive.
Cc1ccc(NC(=S)/N=C(\N)Nc2nc(C)c3ccccc3n2)cc1C was read as Cruzain Triton inactive and Cruzain inh noDet inconclusive.
For CC(C)c1ccc(S(=O)(=O)N2CCN(CC(=O)Nc3ccccc3C(F)(F)F)CC2)cc1 the results were Cruzain Triton inactive and Cruzain inh noDet inactive.
For CNC(=S)N/N=C/c1ccc(OCC(=O)Nc2c(C)cc(C)cc2C)c(OC)c1 the results were Cruzain Triton inactive and Cruzain inh noDet inactive.
`CCOc1cc(/C=C2\C(=O)N(c3nc(-c4ccc(Br)cc4)cs3)N=C2c2ccccc2)ccc1O` gave Cruzain Triton inconclusive and Cruzain inh noDet 3.2µM.
For O=C(N/N=C/c1cc2ccccc2nc1Cl)/C(=C/c1cccs1)NC(=O)c1ccccc1 the results were Cruzain Triton inactive and Cruzain inh noDet 25.1µM.
For O=C(Nc1ccncc1)c1cn(-c2ccccc2)nc1-c1cccs1 the results were Cruzain Triton inactive and Cruzain inh noDet inactive.
`CCc1nnc(NC(=O)CSc2nc(-c3ccc(F)cc3)cc(-c3ccccc3)c2C#N)s1` gave Cruzain Triton inactive and Cruzain inh noDet 7.9µM.
For CCc1ccc(C(=O)c2cn(CC(=O)NCCc3ccc(OC)c(OC)c3)c3nc(C)ccc3c2=O)cc1 the results were Cruzain Triton inactive and Cruzain inh noDet inconclusive.
O=C(c1cc(-c2cccnc2)nc2ccccc12)N1CCCc2ccccc21 was read as Cruzain Triton inactive and Cruzain inh noDet inactive.
CC(=O)c1ccc(Nc2cc(C)nc3nc(Cc4ccc(Cl)cc4)nn23)cc1 was read as Cruzain Triton inactive and Cruzain inh noDet inactive.
Cc1c(C(=O)Nc2ccc(F)cc2F)oc2c1-c1nn(Cc3c(F)cccc3Cl)cc1CC2 was read as Cruzain Triton inactive and Cruzain inh noDet inactive.
`Cc1nc2nc(C)c(CCC(=O)NCc3cccc(Cl)c3)c(C)n2n1` gave Cruzain Triton inactive and Cruzain inh noDet inactive.
Screening CCc1ccc(NC(=O)N(Cc2c[nH]c3ccccc23)C2CCCCC2)cc1 returned Cruzain Triton inactive and Cruzain inh noDet inactive.
For CC(=O)N1CCc2cc(S(=O)(=O)NC(Cc3ccccc3)C(=O)Nc3cc(C)ccc3C)ccc21 (stereo not drawn) the results were Cruzain Triton inactive and Cruzain inh noDet inactive.
`O=c1c(CCc2ccccc2)nc2cnc(Nc3ccccc3)nc2n1Cc1cccs1` gave Cruzain Triton inactive and Cruzain inh noDet 25µM.
COc1nc(Nc2ccc([N+](=O)[O-])cc2)nc(NC(C)C)n1 was read as Cruzain Triton inactive and Cruzain inh noDet inactive.
For c1ccc(C2c3c(ccc4ccccc34)Oc3ncn4nc(-c5ccco5)nc4c32)cc1 (stereo not drawn) the results were Cruzain Triton inactive and Cruzain inh noDet 3.16µM.
CN(C)S(=O)(=O)N(CC(=O)NCCSCc1c(F)cccc1Cl)c1ccccc1 was read as Cruzain Triton inactive and Cruzain inh noDet inactive.
For O=C(c1ccc(-c2ccc(Cl)cc2)o1)N1CCN(c2ccc([N+](=O)[O-])cc2Cl)CC1 the results were Cruzain Triton inactive and Cruzain inh noDet 7.9µM.
C[C@H](NC(=O)[C@@H]1C[C@H]1[C@@H](NC(=O)OCc1ccccc1)c1ccccc1)c1ccccc1 was read as Cruzain Triton inactive and Cruzain inh noDet 15.8µM.
Screening Cc1ccccc1OCc1ccc(-c2nc(C#N)c(N3CCC(C(N)=O)CC3)o2)o1 returned Cruzain Triton inactive and Cruzain inh noDet inconclusive.
For Cc1ccc(NC(=O)c2cc(S(=O)(=O)NC3CCCCCC3)ccc2F)cc1F the results were Cruzain Triton inactive and Cruzain inh noDet inactive.
Screening Cc1cccc(C)c1NC(=O)CSc1ncc2c(n1)-c1ccc(Cl)cc1N(Cc1ccccc1)S2(=O)=O returned Cruzain Triton inactive and Cruzain inh noDet inactive.
Cc1nc(NC(=O)c2ccc(Cl)cc2)sc1-c1csc(Nc2cccc(F)c2)n1 was read as Cruzain Triton inactive and Cruzain inh noDet 10µM.
COc1cc(/C=N/NC(=O)COc2c(C)cc([N+](=O)[O-])cc2C)ccc1OC(=O)c1ccccc1Br was read as Cruzain Triton inactive and Cruzain inh noDet 10µM.
`CCOc1ccc(NCc2nc3ccccc3n2CCOc2ccc(C)cc2)cc1` gave Cruzain Triton inactive and Cruzain inh noDet inactive.

Source: PubChem (National Center for Advancing Translational Sciences (NCATS))
